HTT cytoprotect: cytoprotection in Huntington HTT-Q103 PC12 cell model; PC12 HTT-Q103 induced, cytoprotection, ATP luminescence, 40 h; Potency, µM (series often up to 56.4 µM), hits mostly activators; 0.14% of 230,000 active; further: nearly all actives have a fitted effect of over 45% in size
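PC12 cells stably carrying ecdysone-inducible Htt exon 1 (Q103)–GFP were induced with 100 nM tebufenozide (final) alongside library compounds in a dose series. Cytoprotection was scored as retained ATP by ATPlite luminescence.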
PNC assembly inh: perinucleolar compartment assembly inhibition; PC3M PTB-GFP, PNC prevalence imaging, 16 h; hits give low values; activity change (PNC), negative = inhibition, % at 10 µM; 3.1% of 140,000 active;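 active means readout at or below -70, meaning at least 70% loss of cells showing the perinucleolar compartment, a nuclear body marking cancer cells; inconclusive means readout between -30 and a set limit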
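Read-out is percentage of cells bearing a perinucleolar compartment, from automated 20x imaging of fixed, Hoechst-stained PC3M PTB-GFP cells. Cells were seeded 4 h, then exposed 16 h to compound (23 nl of library stock) in duplicate plates.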
GoLoco inh red: blocks human Gai1 binding to RGS12 GoLoco peptide, red readout. 0.44% of 230,000 active. Potency, µM (doses to about 61.6 µM), usual class: inhibitors. P63096. Gai1:RGS12 GoLoco peptide FP, rhodamine, 10 min; active means well fitted inhibition curve with a large enough effect, not every such curve was filed as active; inactive means no such curve, though single readings can be large or run the other way; further: nearly all actives have a fitted effect of over 30% in size
HPGD inh: blocks human HPGD enzyme activity. P15428. purified HPGD, NADH fluorescence kinetic, PGE2 substrate. Potency, µM, actives largely listed as inhibitors. 4.3% of 150,000 active. AID 894; active means well fitted inhibition curve with a large enough effect, not every such curve was filed as active; inconclusive means small, poorly fitted or top-dose-only effect, or another doubt; inactive means no such curve, though single readings can be large or run the other way
Target sequence (P15428 whole entry, looked up): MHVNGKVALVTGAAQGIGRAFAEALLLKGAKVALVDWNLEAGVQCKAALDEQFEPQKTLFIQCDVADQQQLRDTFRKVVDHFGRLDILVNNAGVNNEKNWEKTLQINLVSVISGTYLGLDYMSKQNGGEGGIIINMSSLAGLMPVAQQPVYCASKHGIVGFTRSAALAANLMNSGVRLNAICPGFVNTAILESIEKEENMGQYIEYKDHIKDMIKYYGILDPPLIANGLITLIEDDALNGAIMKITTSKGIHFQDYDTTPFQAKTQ
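NADH formation kinetics: reaction with 30 uM PGE2 and 1 mM NAD+ (final), 20 nM enzyme, Tris-HCl pH 8 with Tween 20, after 15 min compound preincubation at room temperature. Fluorescence change, last versus first of five reads.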
ALDH1A1 inh: blocks purified human ALDH1A1 activity; Potency, µM (doses to about 75.3 µM), most hits filed as inhibitors; Purified ALDH1A1, NADH fluorescence, propionaldehyde substrate; 7.3% of 220,000 active; active means well fitted inhibition curve with a large enough effect, not every such curve was filed as active; inconclusive means small, poorly fitted or top-dose-only effect, or another doubt; inactive means no such curve, though single readings can be large or run the other way
Target sequence (P00352 whole entry, looked up): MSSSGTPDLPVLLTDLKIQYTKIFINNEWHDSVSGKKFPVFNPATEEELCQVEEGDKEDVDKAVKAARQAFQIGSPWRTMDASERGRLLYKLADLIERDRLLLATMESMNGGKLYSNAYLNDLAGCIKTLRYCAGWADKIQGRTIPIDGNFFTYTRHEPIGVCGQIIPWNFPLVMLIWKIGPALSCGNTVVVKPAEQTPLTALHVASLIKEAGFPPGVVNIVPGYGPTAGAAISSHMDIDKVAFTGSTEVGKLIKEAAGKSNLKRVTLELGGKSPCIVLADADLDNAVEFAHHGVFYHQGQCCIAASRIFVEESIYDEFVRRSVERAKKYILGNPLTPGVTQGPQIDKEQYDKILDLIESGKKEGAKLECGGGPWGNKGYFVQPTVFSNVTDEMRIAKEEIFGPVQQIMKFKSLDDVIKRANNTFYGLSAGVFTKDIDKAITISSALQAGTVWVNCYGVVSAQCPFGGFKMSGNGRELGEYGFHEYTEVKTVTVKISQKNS
HTT aggregate: reduces HttQ103-GFP aggregates in PC12 cells. PC12 HttQ103-GFP aggregates, Acumen cytometry, 40 h. Potency, µM (highest dose often 46.1 µM), usual class: inhibitors. 1.1% of 220,000 active; further: nearly all actives have a fitted effect of over 60% in size
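Aggregates are detected as GFP objects 1–25 µm with signal 6 STDEV over background in lysates of induced PC12 cells. These carry Huntingtin exon 1 with 103 glutamines fused to GFP under an ecdysone promoter; compounds titrated.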
Large screens that a line does not name were inactive; ! = not confirmed by another sample. Most compounds without a hit are left out; they make up all but 11% or so of the library. Unless noted, the call rests on the fitted dose curve; in most records, active means well fitted curve in the direction sought with a large enough effect; inconclusive means small, poorly fitted or top-dose-only effect, or another doubt; inactive means no such curve, though single readings can be large; an effect the other way counts as inactive or inconclusive.

COc1ccccc1N1C(=O)CC(Nc2ccc(N3CCOCC3)cc2)C1=O (centres undefined)	ALDH1A1 inh inconclusive
Cc1ccc2[nH]c(=O)c(C(c3nnnn3C3CCCC3)N(Cc3cccnc3)Cc3ccco3)cc2c1 (centres undefined)	ALDH1A1 inh 4.47µM
CCN(CC)S(=O)(=O)c1ccc(N2C(=O)Nc3ccccc3N2O)cc1	none
COc1ccccc1NC(=O)Cn1cnc2sc(C)c(S(=O)(=O)N3CCCCC3)c2c1=O	PNC assembly inh -113.4 (no result: HTT cytoprotect)
O=C1CN(C(=O)c2ccc(Br)o2)C(c2ccccc2)c2cc(Cl)ccc2N1 (centres undefined)	none
Cc1nn2c(CN(C(=O)COc3ccccc3)c3ccccc3)nnc2c2ccccc12	ALDH1A1 inh 11µM
CN1CCN(C(=S)c2ccc(-c3cc(Cl)ccc3Cl)o2)CC1	none (no result: PNC assembly inh, HPGD inh, ALDH1A1 inh)
CC(=O)Oc1cccc(N2C(=O)C3CC=CCC3C2=O)c1 (centres undefined)	PNC assembly inh inconclusive
C=C1CCC2C(CC2(C)C)C(=C)CC/C1=N/O (centres undefined)	none (no result: HTT cytoprotect, PNC assembly inh, HTT aggregate)
CCN(CC)c1ccc(NC(=O)CSc2nnc3nc(C)cc(C)n23)cc1	HPGD inh 16µM, ALDH1A1 inh inconclusive
Cn1c(N)c(C(=O)COC(=O)c2ccc(Cl)nc2)c(=O)n(C)c1=O	HTT cytoprotect 3.16µM (no result: PNC assembly inh, HPGD inh)
CC(CC(=O)NCC1CCCO1)c1ccccc1 (centres undefined)	HPGD inh 15.8µM
CCOC(=O)C(C(=O)OCC)C1CCS(=O)(=O)C1 (centres undefined)	PNC assembly inh -100
Cn1c(=O)c2c(nc(CN3CCN(C(=O)c4ccco4)CC3)n2CCc2ccccc2)n(C)c1=O	PNC assembly inh inconclusive, ALDH1A1 inh 12.6µM
COc1ccc2c(c1)O[C@H](c1cccc(C(F)(F)F)c1)[C@@H](O)C2=O	none (no result: PNC assembly inh, GoLoco inh red, HPGD inh, HTT aggregate)
Cc1nc2ccc(S(=O)(=O)N(C)CC(=O)Nc3ccccc3F)cc2s1	HTT cytoprotect inconclusive (no result: PNC assembly inh, HPGD inh)
COc1cc(C2Nc3ccc4ncccc4c3C3=C2C(=O)CC(C)(C)C3)cc(OC)c1O (centres undefined)	ALDH1A1 inh 13µM, HTT aggregate inconclusive
Cc1cc(NC(=O)c2ccc([N+](=O)[O-])cc2Cl)ccc1NC(=O)c1ccco1	none
CC(=O)OC1CC2C(C)(C)C(O)CCC2(C)C2CC[C@]3(C)C(=CC(=O)OC3c3ccoc3)C12C (some centres undefined)	none (no result: PNC assembly inh, HTT aggregate)
O=C(Nc1ncc2c(n1)CC(c1ccccc1)CC2=O)c1ccco1 (centres undefined)	ALDH1A1 inh inconclusive
C#CCOCCOCCOCCNc1nc(N2CCN(C(=O)[C@H](Cc3ccc(O)cc3)n3cc([C@@H](N)CC(C)C)nn3)CC2)nc(N2CCN(C(=O)[C@H](Cc3ccc(O)cc3)n3cc([C@@H](N)CC(C)C)nn3)CC2)n1	ALDH1A1 inh 16µM (no result: PNC assembly inh, HPGD inh)
Cc1cc(O)c(-c2cc(O)c(C)cc2O)cc1O	GoLoco inh red 0.32µM!, HPGD inh inconclusive, ALDH1A1 inh inconclusive (no result: PNC assembly inh)
CCOC(=O)N1CCN(C(=S)NC)CC1	none
CCN(CC)S(=O)(=O)c1ccc2nc(CCl)[nH]c2c1	ALDH1A1 inh 20µM (no result: HTT cytoprotect, PNC assembly inh, HPGD inh)
CSc1nnc(-c2ccco2)c(-c2ccco2)n1	HPGD inh 8.9µM, ALDH1A1 inh 3.5µM, HTT aggregate inconclusive
Cc1c(C#N)c(N=CN(C)C)c(C(=O)c2ccccc2)n1-c1ccc(Br)cc1	none
S=C(N/N=C/c1cccs1)NC1CC2CCC1C2 (centres undefined)	ALDH1A1 inh 18µM (no result: PNC assembly inh, HPGD inh)
O=C(O)C1C2C=CC(C2)C1C(=O)NC1CCS(=O)(=O)C1 (centres undefined)	ALDH1A1 inh 22µM
COc1ccccc1CNC(=O)C1CCC1	HPGD inh 14µM
CC(C)Cn1c(N)c(C(=O)COC(=O)c2ccc(O)cc2)c(=O)n(C)c1=O	ALDH1A1 inh 7.94µM (no result: HTT cytoprotect, PNC assembly inh, HPGD inh)
O=c1c(Cl)c(NCC2CCCO2)cnn1C12CC3CC(CC(C3)C1)C2 (centres undefined)	ALDH1A1 inh 18µM (no result: PNC assembly inh, HPGD inh)
COC(=O)CN1C(=O)C(O)(CC(=O)c2ccc(C)o2)c2ccccc21 (centres undefined)	ALDH1A1 inh 7.9µM
CC1(C)CC(=O)c2c(O)cc(OCc3ccc([N+](=O)[O-])cc3)cc2O1	none
C=C(C(C)=O)C(O)c1cccc(OC)c1 (centres undefined)	none (no result: PNC assembly inh, HTT aggregate)
Clc1ccc2c(N3CCC(CCC4CCN(c5ncnc6cc(Cl)ccc56)CC4)CC3)ncnc2c1	none (no result: PNC assembly inh, HTT aggregate)
COc1ccc(NC(=O)c2sc3nc(Cc4ccccc4)cc(C(F)(F)F)c3c2N)cc1OC	none (no result: HTT cytoprotect)
O=C1Cn2c(nc3ccccc32)N1c1ccccc1F	PNC assembly inh -102
CCCc1cc(=O)n2[nH]c(-c3ccc(Br)cc3)cc2n1	PNC assembly inh -100.0
COc1ccc(CN=Cc2c(O)[nH]c3ccccc23)cc1	none (no result: PNC assembly inh, HPGD inh)
O=C(c1csc2c1CCCC2)N1CCN(c2ccccc2)CC1	HTT cytoprotect inconclusive, PNC assembly inh -80
c1coc(-c2nnc3n2C2(CCCC2)Cc2ccccc2-3)c1	none
Oc1ccc(/C(Cc2ccc3ccccc3n2)=N\Nc2ccccc2)c(O)c1	ALDH1A1 inh inconclusive (no result: PNC assembly inh, HPGD inh)
CCOC(=O)c1ccc(NC(=O)C(C)NS(=O)(=O)c2ccc(OC)cc2)cc1 (centres undefined)	HPGD inh inconclusive, ALDH1A1 inh 14µM
O=C(NCCCN1CCOCC1)c1ccc(CNS(=O)(=O)c2ccc(Br)cc2)cc1	ALDH1A1 inh 22µM (no result: HTT cytoprotect)
CC(=O)Nc1ccc(S(=O)(=O)N(C)CC(=O)OCC(=O)Nc2cccnc2Cl)cc1	none
Cc1c(C(=O)NN)[nH]c2ccc([N+](=O)[O-])cc12	ALDH1A1 inh 7.9µM (no result: PNC assembly inh, HPGD inh)
O=C1/C(=C/c2ccc(O)cc2)SC(=S)N1CC1CCCO1 (centres undefined)	none (no result: PNC assembly inh, HPGD inh, ALDH1A1 inh)
Cc1ccc(N/C=C/C(=O)c2cccs2)cc1	ALDH1A1 inh inconclusive (no result: HTT cytoprotect, PNC assembly inh, HPGD inh)
CCCn1cc(SCC(=O)NCC2CCCO2)c2ccccc21 (centres undefined)	HPGD inh inconclusive, ALDH1A1 inh inconclusive
O=C(Nc1ccc(Cl)c(Cl)c1)OCc1cnc(Cl)s1	none
COc1ccc(C(=O)OCC(=O)c2c(N)n(C)c(=O)n(C)c2=O)cc1OC	none (no result: PNC assembly inh, HPGD inh)
CC1CCCCN1S(=O)(=O)c1ccc(NC(=O)CSc2nnnn2C)cc1 (centres undefined)	ALDH1A1 inh 22µM
Cc1cccc(CCNC(=O)C2CCCN(S(=O)(=O)c3cccc4nsnc34)C2)c1 (centres undefined)	PNC assembly inh -95.2
CCOc1ccc(N(CC(=O)Nc2ccccc2C)S(=O)(=O)c2c(C)noc2C)cc1	PNC assembly inh -88.2, ALDH1A1 inh inconclusive
COc1ccc(N=C2SC(CC(=O)Nc3ccc(F)cc3)C(=O)N2Cc2ccco2)cc1 (centres undefined)	ALDH1A1 inh 3.5µM
